FBPA coupling cs: qHTS Assay for Inhibitors of Fructose-1,6-bisphosphate Aldolase from Giardia Lamblia: Coupling assay counterscreen; coupling enzyme system counterscreen, AmpLite Red fluorescence; activity change, negative = inhibition, % at 58.2 µM, hits read low; 0.67% of 290,000 active; AID 2472, 2010; in the data active = activity change below about -30%
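Fluorescence at 525 nm excitation and 598 nm emission measured inhibition of the coupled detection system without aldolase. Compounds (at 57.5 uM final) were preincubated 10 min at room temperature with coupling enzyme reagent before a 20 min substrate/AmpLite Red step.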
GALK inhibitor: qHTS Assay for Inhibitors of Human Galactokinase (GALK); 0.007% of 270,000 active; Potency, µM (titrated, usually from 57.5 µM), for the others: at the highest dose activity change, negative = inhibition, actives largely listed as inhibitors; Purified GALK, Kinase-Glo residual ATP luminescence; AID 1868, 2009; also: potency is read from the fitted curve at half-maximal effect
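GALK at 5 nM final was combined with compound, 35 uM ATP and 100 uM galactose in HEPES pH8.0 with MgCl2 and DTT. The reaction ran one hour at room temperature before luminescent ATP detection.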
TrxR1 substrate: qHTS Assay for Substrates of Mammalian Selenoprotein Thioredoxin Reductase 1 (TrxR1): qHTS; Thioredoxin reductase 1, cytoplasmic (Rattus norvegicus), O89049; purified TrxR1 substrate turnover, NADPH consumption readout; Potency, µM (series often up to 114 µM), for the others: at the highest dose activity change, negative = substrate turnover; 0.01% of 390,000 active; AID 588456, 2011; also: potency is read from the fitted curve at half-maximal effect; nearly all actives have a fitted effect of over 50% in size
Target sequence (O89049 whole entry, looked up): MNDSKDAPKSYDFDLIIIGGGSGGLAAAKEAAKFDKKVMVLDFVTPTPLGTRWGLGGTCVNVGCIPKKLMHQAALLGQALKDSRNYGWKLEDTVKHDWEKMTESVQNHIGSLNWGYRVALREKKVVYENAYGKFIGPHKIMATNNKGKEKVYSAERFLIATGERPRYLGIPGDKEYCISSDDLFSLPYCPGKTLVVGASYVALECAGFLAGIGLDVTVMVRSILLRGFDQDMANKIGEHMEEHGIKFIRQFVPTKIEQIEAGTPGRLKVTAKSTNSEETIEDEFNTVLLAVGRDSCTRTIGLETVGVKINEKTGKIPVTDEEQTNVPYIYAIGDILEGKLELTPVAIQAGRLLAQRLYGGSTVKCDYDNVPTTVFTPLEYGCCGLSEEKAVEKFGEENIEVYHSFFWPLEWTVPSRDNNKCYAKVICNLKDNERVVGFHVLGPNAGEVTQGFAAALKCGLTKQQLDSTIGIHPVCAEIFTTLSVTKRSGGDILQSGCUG
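Rat TrxR1, dispensed at 90 nM, was prereduced with 400 uM NADPH (final) for 5 min at ~22 deg C, then incubated with compound 15 min before 400 uM selenite. A first-read NADPH fluorescence drop versus no-compound background flagged substrates.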
rTrxR1 inhibitor: qHTS Assay for Inhibitors of Mammalian Selenoprotein Thioredoxin Reductase 1 (TrxR1): qHTS; 1% of 390,000 active; recombinant rTrxR1, NADPH fluorescence consumption, selenite substrate; Potency, µM (titrated, usually from 114 µM), inactives show top-dose activity change, negative = inhibition, hits mostly inhibitors; Thioredoxin reductase 1, cytoplasmic (Rattus norvegicus), O89049; also: potency is read from the fitted curve at half-maximal effect; nearly all actives have a fitted effect of over 65% in size
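Rat TrxR1 (90 nM in the dispensed reagent) was pre-reduced with 400 uM NADPH for 5 min at room temperature, then incubated with compound for 15 min. After 400 uM selenite was added, NADPH fluorescence (Ex 340/Em 450 nm) was followed for 8 min.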
USP1 inh: Inhibitors of USP1/UAF1: Primary Screen | 0.23% of 390,000 active | recombinant USP1/UAF1, Ub-Rhodamine cleavage fluorescence | Potency, µM (series often up to 57.1 µM), inactives show top-dose activity change, negative = inhibition, actives largely listed as inhibitors | Ubiquitin carboxyl-terminal hydrolase 1 (Homo sapiens), O94782; also: potency is read from the fitted curve at half-maximal effect; nearly all actives have a fitted effect of over 60% in size
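In this screen, compounds sit with the deubiquitinase complex (1nM) for 15 min at room temperature before Ub-Rho is added at 150nM final. Fluorescence rise is then followed for 6 reads every 60 seconds.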
Numbers without * were called inactive; ? = inconclusive; nt = no result shown; ! = not confirmed by another sample; [ ] = remark or other dose. In the library only some 1.5% were active in any assay of this set; here they are far more common. Unless noted, calls follow the shape of the dose curve; as a rule, active = well fitted curve in the direction sought with a large enough effect; inconclusive = small, poorly fitted or top-dose-only effect, or another doubt; inactive = no such curve, though single readings can be large; an effect the other way counts as inactive or inconclusive. % is scaled to controls: 0 for no effect and ±100 for the full control effect.

SMILES	FBPA coupling cs	GALK inhibitor	TrxR1 substrate	rTrxR1 inhibitor	USP1 inh
CC(C)(C)OC(=O)NC(NC(=O)OCC1c2ccccc2-c2ccccc21)C(=O)O (stereo not given)	-8	nt	nt	nt	nt
O=C(O)C1Nc2c(O)cc(Cl)c([N+](=O)[O-])c2C2C=CCC12 (stereo not given)	-8	-5%	-7%	14µM*	?
CN(C)C(=O)c1ccc(NC(=O)c2cc(-c3ccco3)nc3ccccc23)cc1	nt	-1%	30%	40µM*	-15%
O=C(CCl)N(c1ccc(Cl)cc1)c1c[nH]c2ccccc12	1	-7%	-7%	0.45µM*	-8%
N#Cc1cc([N+](=O)[O-])c(-n2nnc3ccccc32)c([N+](=O)[O-])c1	1	-2%	-2%	16µM*	-21%
Ic1ccc(/C=C2\C=Cc3ccccc32)cc1	nt	nt	-1%	?	nt
Cc1nnsc1S(=O)c1ccc(Cl)cc1 (stereo not given)	4	5%	-1%	-22%	1%
COc1cc(NC(C)=O)c2ncccc2c1NC(C)=O	-16	1%	-12%[57.1 µM]	-33%[57.1 µM]	?
C=CCNC(=O)c1ccc(-c2cccc([N+](=O)[O-])c2)o1	1	-1%	-11%[57.1 µM]	-1%[57.1 µM]	-6%
CSCC[C@H](NC(=O)[C@H](CO)NC(=O)[C@H](Cc1ccc(O)cc1)NC(=O)[C@@H](N)CO)C(=O)N[C@@H](CCC(=O)O)C(=O)N[C@@H](Cc1cnc[nH]1)C(=O)N[C@@H](Cc1ccccc1)C(=O)N[C@@H](CCCNC(=N)N)C(=O)N[C@@H](Cc1c[nH]c2ccccc12)C(=O)NCC(=O)N[C@@H](CCCCN)C(=O)N1CCC[C@H]1C(=O)N[C@H](C(=O)NCC(=O)N[C@@H](CCCCN)C(=O)N[C@@H](CCCCN)C(=O)N[C@@H](CCCNC(=N)N)C(=O)N[C@@H](CCCNC(=N)N)C(=O)N1CCC[C@H]1C(=O)N[C@H](C(=O)N[C@@H](CCCCN)C(=O)N[C@H](C(=O)N[C@@H](Cc1ccc(O)cc1)C(=O)N1CCC[C@H]1C(=O)N[C@@H](CC(N)=O)C(=O)NCC(=O)N[C@@H](C)C(=O)N[C@@H](CCC(=O)O)C(=O)N[C@@H](CC(=O)O)C(=O)N[C@@H](CCC(=O)O)C(=O)N[C@@H](CO)C(=O)N[C@@H](C)C(=O)N[C@@H](CCC(=O)O)C(=O)N[C@@H](C)C(=O)N[C@@H](Cc1ccccc1)C(=O)N1CCC[C@H]1C(=O)N[C@@H](CC(C)C)C(=O)N[C@@H](CCC(=O)O)C(=O)N[C@@H](Cc1ccccc1)C(=O)O)C(C)C)C(C)C)C(C)C	-4	nt	nt	nt	nt
CC(N)(Cc1ccc(O)c(O)c1)C(=O)O (stereo not given)	nt	nt	14%[57.1 µM]	?	nt
COc1ccc(C(=O)Nc2ccc(NC(=O)c3cccs3)cc2)cc1OC	nt	nt	10%	17%	25µM*
Cc1ccc(NC(=O)c2ccc(NC(=O)C3CCCC3)cc2)c(C)c1	nt	nt	0%	-9%	nt
COc1ccc(S(=O)(=O)N2CCN(c3nc(-c4cccs4)nc4ccccc34)CC2)cc1OC	nt	nt	-1%	0%	nt
O=C(O)CCSc1ccc([N+](=O)[O-])cc1[N+](=O)[O-]	1	-1%	-3%	71µM*	-16%
COc1oc(=O)c2cc(N)ccc2c1Cl	1	nt	nt	nt	nt
CN(C)/C=C1\C=C2C(=O)c3ccccc3N2C1=O	-1	2%	-17%	?	4.5µM*
Cc1ccc(N/N=C(\Cc2nc3ccccc3[nH]2)c2ccccc2)cc1	-5	-2%	-3%	79µM*	-15%
COc1cc(CNc2ccc3c(c2)CCC3)cc(OC)c1O	-4	0%	7%	0.4µM*	-16%
Cc1ccc(/C=C/C(=O)NCC2COc3ccccc3O2)o1 (stereo not given)	1	3%	5%	16µM*	-1%
COc1cc2[nH]c(Cl)c([N+](=O)[O-])c2cc1OC	-48*	7%	3%	1.4µM*	-10%
Cn1c(CN2CCCCC2)c(C#N)c2ccccc21	-1	4%	7%	-11%	0%
COC(=O)C1C=CC(OC2OC(COC(C)=O)C(OC(C)=O)C(OC(C)=O)C2OC(C)=O)n2c(=O)n(-c3ccccc3)c(=O)n21 (stereo not given)	nt	nt	-3%	11µM*	-3%
COc1ccccc1/C=C/c1ccnc2ccccc12	nt	nt	4%	-10%[0.0914 µM]	nt
N#Cc1c(-c2ccccc2)nc(SCC(=O)N(c2ccccc2)c2ccccc2)[nH]c1=O	25	-5%	-3%	-8%	-26%
SMILES	FBPA coupling cs	GALK inhibitor	TrxR1 substrate	rTrxR1 inhibitor	USP1 inh
COc1ccc(NC(=S)Nc2ccc3snnc3c2)cc1	-12	1%	2%[57.1 µM]	21%[57.1 µM]	-21%
O=C1OC2(CCCCC2)OC(=O)C1=CNc1ccc2c(c1)OCO2	-10	4%	-7%	-19%	2%
O=C(/C=C/c1ccco1)N(Cc1cccc(F)c1)C1CCS(=O)(=O)C1 (stereo not given)	nt	4%	-4%	35µM*	-26%
CCCCc1ccc(CC(=O)NO)cc1	nt	nt	-7%	-5%	nt
Cc1cc(C(=O)NCCC2=CCCCC2)c(C)o1	0	0%	-7%	32µM*	-4%
O=S1(=O)Nc2c(ccc3cccnc23)-c2ccccc21	-22	-2%	-2%	10%	-2%
COC(=O)[C@@H]1[C@@H]2C[C@H]3c4[nH]c5ccccc5c4CCN3C[C@@H]2CC[C@@H]1O	-41*!	nt	nt	nt	nt
COc1cc(OC)c(OC)cc1/C=c1\[nH]c(=O)/c(=C/c2cc(OC)c(OC)cc2OC)[nH]c1=O	nt	nt	4%	1%	nt
COCC(C)NC(=O)c1noc2c1CCc1cc(OC)ccc1-2 (stereo not given)	-7	-2%	0%	10µM*	-17%
S=C(Nc1cccc(Cl)c1)Nc1cccc2cnccc12	4	-1%	-9%	45µM*	-19%
N[C@H](CSSC[C@@H](N)C(=O)O)C(=O)O	-2	nt	nt	nt	nt

From PubChem BioAssay
